POLB inh: qHTS Assay for Inhibitors of DNA Polymerase Beta. AID 485314, 2010. Pol beta primer extension/strand displacement, fluorescence kinetic. Potency, µM (doses to about 114 µM), usual class: inhibitors. P06746. actives 1.3% (n = 340,000)
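10 nM enzyme + cpd, 15 min RT; start with substrate 50 nM final; read 0 min and after 10 min RT. Corrected, normalized data; 4-parameter Hill curve fit.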
Pol eta inh-1: qHTS for Inhibitors of Polymerase Eta; DNA polymerase eta (Homo sapiens), Q9Y253; recombinant Pol eta, fluorescent DNA replication assay; Potency, µM (top dose mostly 114 µM), usual class: inhibitors; actives 1.2% (n = 390,000); AID 588591, 2011
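Pol eta (10 nM) was preincubated with compounds for 15 min at room temperature, after which fluorescent replication substrate (50 nM final) was added to start the reaction. Fluorescence was read kinetically at 0 and 10 min.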
POLI inh: qHTS for Inhibitors of Polymerase Iota; actives 1% (n = 390,000); Pol iota fluorescent replication assay, 10 min; DNA polymerase iota (Homo sapiens), Q9UNA4; Potency, µM (highest dose often 115 µM), most hits filed as inhibitors; AID 588590, 2011
Target sequence (Q9UNA4 whole entry, looked up): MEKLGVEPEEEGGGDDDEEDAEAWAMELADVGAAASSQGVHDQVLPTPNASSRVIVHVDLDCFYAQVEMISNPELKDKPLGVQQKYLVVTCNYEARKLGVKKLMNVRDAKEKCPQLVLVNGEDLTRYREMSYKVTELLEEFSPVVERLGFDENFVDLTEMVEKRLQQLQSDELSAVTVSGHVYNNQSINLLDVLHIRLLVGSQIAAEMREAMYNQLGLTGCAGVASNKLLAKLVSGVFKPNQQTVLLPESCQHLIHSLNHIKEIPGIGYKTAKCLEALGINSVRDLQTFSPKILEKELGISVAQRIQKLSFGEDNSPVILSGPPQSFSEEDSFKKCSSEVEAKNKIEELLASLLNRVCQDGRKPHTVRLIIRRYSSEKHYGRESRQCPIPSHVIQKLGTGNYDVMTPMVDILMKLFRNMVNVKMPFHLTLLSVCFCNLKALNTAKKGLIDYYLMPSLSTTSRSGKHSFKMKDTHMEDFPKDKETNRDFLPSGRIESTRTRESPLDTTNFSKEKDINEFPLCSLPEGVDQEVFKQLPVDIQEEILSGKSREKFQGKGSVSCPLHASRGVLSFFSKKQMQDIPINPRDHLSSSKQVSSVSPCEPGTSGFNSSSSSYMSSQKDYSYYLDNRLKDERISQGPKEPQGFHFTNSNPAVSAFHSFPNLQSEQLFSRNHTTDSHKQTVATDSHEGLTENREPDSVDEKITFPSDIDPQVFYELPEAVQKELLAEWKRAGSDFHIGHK
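Fluorescent replication assay read twice, at 0 min and 10 min after adding 50 nM (final) substrate. Enzyme (10 nM) and compounds were first incubated 15 min at room temperature; enzyme-free buffer wells were negative controls.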
L3MBTL1 block: qHTS Assay for the Inhibitors of L3MBTL1. actives 0.66% (n = 230,000). Potency, µM (series often up to 57.1 µM), usual class: inhibitors. AID 485360, 2010. AlphaScreen L3MBTL1–H3K9me1 peptide binding. Lethal(3)malignant brain tumor-like protein 1 (Homo sapiens), Q9Y468; further: nearly all actives have a fitted effect of over 60% in size
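AlphaScreen proximity signal between nickel-chelate acceptor and streptavidin donor beads (final 10 ug/mL) reports binding of 50 nM L3MBTL1 to 75 nM biotin-H3 K9me1 peptide; complex incubated with compounds 30 min at room temperature; cefsulodin titration as control.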
Pol kappa inh-1: qHTS for Inhibitors of Polymerase Kappa; DNA polymerase kappa (Homo sapiens), Q9UBT6; Potency, µM (top dose mostly 107 µM), actives largely listed as inhibitors; purified Pol kappa, fluorescent DNA synthesis assay, 10 min; actives 0.53% (n = 400,000)
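10 nM Pol kappa was preincubated with compounds for 15 min at room temperature. Reaction started with 50 nM (final) substrate. Fluorescence read kinetically at 0 and 10 min.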
PGK validate: qHTS for inhibitors of Phosphogylcerate Kinase: Hit Validation Screen. AID 686980, 2013. TbPGK coupled GAPDH assay, Kinase-Glo luminescence. Potency, µM (highest dose often 57.5 µM), actives largely listed as inhibitors. actives 79% (n = 500). shares compounds with Pol kappa inh-1; further: nearly all actives have a fitted effect of over 65% in size
POLI cherry-pick: qHTS for Inhibitors of Polymerase Iota: Confirmatory Assay for Cherry-picked Compounds | Potency, µM, most hits filed as inhibitors | Pol iota primer extension, TAMRA/BHQ fluorescence | shares compounds with Pol kappa inh-1 | AID 720496, 2013 | actives 77% (n = 1,500)
Pol kappa inh-2: qHTS for Inhibitors of Polymerase Kappa: Confirmatory Assay for Cherry-picked Compounds. shares compounds with Pol eta inh-1. purified Pol-kappa, fluorescent strand-displacement substrate. Potency, µM, most hits filed as inhibitors. actives 76% (n = 920). AID 720501, 2013
Pol eta inh-2: qHTS for Inhibitors of Polymerase Eta: Confirmatory Assay for Cherry-picked Compounds. shares compounds with Pol eta inh-1. Pol eta primer extension, TAMRA/BHQ fluorescence, 10 min. Potency, µM, actives largely listed as inhibitors. actives 64% (n = 2,600). AID 720502, 2013
Numbers stand for hits; – = inactive; ? = inconclusive; · = not tested or not shown. Only some compounds are listed: those with a hit (about 2.4% of all), similar ones and a draw of the others. The call rests on the fitted dose curve; in most records, active means well fitted curve in the direction sought with a large enough effect; inconclusive means small, poorly fitted or top-dose-only effect, or another doubt; inactive means no such curve, though single readings can be large; an effect the other way counts as inactive or inconclusive.

SMILES	POLB inh	Pol eta inh-1	POLI inh	L3MBTL1 block	Pol kappa inh-1	POLI cherry-pick	Pol eta inh-2	others
CCCSc1nnc(NC(=O)CSc2sc3c(O)cc(=O)[nH]c3c2C#N)s1	20µM	3.2µM	8.9µM	·	20µM	67	30	Pol kappa inh-2=11
CCOC(=O)CC(c1ccc(N)cc1)n1c(C)ccc1C (configuration not stated)	–	–	–	–	–	·	·
Cc1ccc(O)c(NC(=S)NC(=O)/C=C/c2ccco2)c1	?	–	–	–	–	·	·
O=C1NC(=S)N(C(=O)c2ccc(F)cc2)/C1=C/c1ccccc1	–	?	–	–	–	·	·
O=C(c1cccc(-n2cccc2)c1)N1CCN(S(=O)(=O)c2c(F)cccc2F)CC1	?	20µM	22µM	·	?	67	76
CN(c1ccccc1)c1ccc(/C=C(/CCC(=O)O)c2nc3ccccc3s2)cc1[N+](=O)[O-]	·	20µM	18µM	·	32µM	47	67
O=C(O)c1cc(O)c2c(c1)C(=O)c1cc(O)cc(O)c1C2=O	7.9µM	8.9µM	?	2.5µM	22µM	21	6
CCOc1ccc2nc3ccc4[nH]onc4c3c2c1	·	–	–	·	–	·	·
CC(C)(C)c1ccc(Oc2ccc(NC(=O)CCC(=O)OCC(=O)c3ccccc3)cc2)cc1	–	?	–	·	–	·	·
O=C(/C=C/c1ccc(F)cc1)c1cc(Br)ccc1O	–	–	–	–	–	·	·
Cc1nc(C)c(-c2ccc(SCC(=O)Nc3cccc(F)c3)nn2)s1	–	–	–	·	–	·	·
COc1ccccc1Nc1ccc2c(O)cc(S(=O)(=O)O)cc2c1	·	2.2µM	1.1µM	·	0.89µM	19	15	PGK validate=8.2µM;Pol kappa inh-2=3
COc1ccc(CCNC(=O)c2ccc(Cl)cc2)cc1OC	–	–	–	–	–	·	·
O=c1cc(-c2ccc(O)cc2)oc2cc(O)c(C3OC(CO)C(O)C(O)C3O)c(O)c12 (configuration not stated)	8.9µM	20µM	35µM	16µM	40µM	34	24
CC(C)CCNC(=O)c1ccc2c(c1)NC(=O)C(CS(=O)(=O)Cc1ccc(F)cc1)N2 (configuration not stated)	–	?	–	·	–	?	·
Cc1nn(C(C)C(=O)NC2C(=O)N3C(C(=O)O)=C(CSc4nnnn4C)CSC23)cc1Cl (configuration not stated)	25.1µM	20µM	15.8µM	·	?	·	?	PGK validate=–
O=C1C=C(NCCc2cc(Br)c(O)c(Br)c2)C(=O)c2ncccc21	·	3.5µM	3.2µM	·	28µM	17	27	Pol kappa inh-2=24
COc1ccc(S(=O)(=O)Nc2cc(SCC(=O)O)c(O)c3ccccc23)cc1	?	7.94µM	3.98µM	·	–	?	?
Cc1ccn2c(=O)nc(SCC(=O)NCc3ccccc3Cl)nc2c1	·	18µM	56µM	?	–	67	60	Pol kappa inh-2=27
COc1cc(C2/C(=C(\O)c3ccc4c(c3)CC(C)O4)C(=O)C(=O)N2CC2CCCO2)cc(OC)c1OC (configuration not stated)	–	–	–	·	–	·	·
CC1=NOC(=O)/C1=C\c1ccc(-c2ccc(Cl)cc2Cl)o1	40µM	14µM	25µM	–	–	?	?
COc1cc(C)c2c(c1C=O)Oc1c(c(C)c(O)c3c1C(O)OC3=O)OC2=O (configuration not stated)	7.9µM	16µM	45µM	?	22µM	42	21	PGK validate=4.6µM
Cn1nc(-c2ccc(F)cc2)nc2c(=O)n(C)c(=O)nc1-2	·	·	–	·	–	1.34	0.849
Cc1ccc(NC(=S)N2CCN(CCN3C(=O)c4cccc5cccc(c45)C3=O)CC2)cc1	–	?	–	–	–	·	·	PGK validate=–
COc1ccc(/C=C2\SC(=S)N(NC(=O)c3ccncc3)C2=O)cc1OC	–	·	·	–	·	·	·
SMILES	POLB inh	Pol eta inh-1	POLI inh	L3MBTL1 block	Pol kappa inh-1	POLI cherry-pick	Pol eta inh-2	others
O=C1c2ccccc2C(=O)c2c1ccc(O)c2O	·	?	–	·	?	?	76	PGK validate=?
CC(C)(C)n1ncc2c(=O)n(Cc3ccc(Cl)c(SC(F)(F)F)c3)cnc21	·	·	–	·	–	·	·
COc1ccccc1/C=C/c1cnccn1	·	·	–	·	–	·	·
CCCCCCCCCCCCCCCCCC(=O)OC[C@@H](O)[C@H]1OC[C@H](O)[C@H]1O	·	·	·	·	–	·	·
CC1=C(c2ccc(C)c(C)c2)S(=O)(=O)N=C1N1CCC(C(=O)Nc2ccc(Cl)cc2)CC1	–	–	?	·	–	·	·
O=C(N/N=C/c1ccncc1)c1cccc(S(=O)(=O)Nc2ccc(Cl)cc2)c1	?	50µM	28µM	·	28µM	47	67
CCn1c(SCC(=O)OC)nc2sc3c(c2c1=O)CCC3	13µM	?	18µM	?	89µM	60	67
CCOc1ccccc1N(CC)C(=O)c1cc2c(=O)n(CC)c3ccccc3c2s1	–	–	–	·	–	·	·
CC[C@H](C)[C@H]1CNC(=O)C(=O)N1CC1CCN(CCCc2ccc(OC)c(OC)c2)CC1	·	–	–	·	–	·	·
O=C(c1cccc(-n2cccc2)c1)N1CCN(S(=O)(=O)c2ccccc2)CC1	·	8.9µM	8.9µM	4.5µM	18µM	4.2	8.5
CCn1c(SCC(=O)O)nc2sc3c(c2c1=O)CCC3	14µM	13µM	?	·	?	67	48
O=C(O)C1=CCC=CC1C(=O)O (configuration not stated)	·	5µM	·	·	·	21	15	PGK validate=3.3µM

Screening results (PubChem BioAssay)
